Results as given in ChEMBL document CHEMBL1961873, “Compounds: GSK PKIS; Assays: Nanosyn kinase panel” (2012).

What was measured:
[1] = biological target: Dual specificity protein kinase CLK3 (Homo sapiens) (UniProt P49761); settings: at 1 µM;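 note: each value is the mean inhibition of CLK3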
[2] = biological target: Dual specificity tyrosine-phosphorylation-regulated kinase 1A (Homo sapiens) (UniProt Q13627); settings: at 0.1 µM
[3] = biological target: Dual specificity tyrosine-phosphorylation-regulated kinase 1A (Homo sapiens) (UniProt Q13627); settings: at 1 µM
[4] = biological target: Dual specificity tyrosine-phosphorylation-regulated kinase 1B (Homo sapiens) (UniProt Q9Y463); settings: at 0.1 µM
[5] = biological target: Dual specificity tyrosine-phosphorylation-regulated kinase 1B (Homo sapiens) (UniProt Q9Y463); settings: at 1 µM
[6] = biological target: T1, Dual specificity tyrosine-phosphorylation-regulated kinase 2 (Homo sapiens) (UniProt Q92630); settings: at 0.1 µM
T1 sequence (whole entry): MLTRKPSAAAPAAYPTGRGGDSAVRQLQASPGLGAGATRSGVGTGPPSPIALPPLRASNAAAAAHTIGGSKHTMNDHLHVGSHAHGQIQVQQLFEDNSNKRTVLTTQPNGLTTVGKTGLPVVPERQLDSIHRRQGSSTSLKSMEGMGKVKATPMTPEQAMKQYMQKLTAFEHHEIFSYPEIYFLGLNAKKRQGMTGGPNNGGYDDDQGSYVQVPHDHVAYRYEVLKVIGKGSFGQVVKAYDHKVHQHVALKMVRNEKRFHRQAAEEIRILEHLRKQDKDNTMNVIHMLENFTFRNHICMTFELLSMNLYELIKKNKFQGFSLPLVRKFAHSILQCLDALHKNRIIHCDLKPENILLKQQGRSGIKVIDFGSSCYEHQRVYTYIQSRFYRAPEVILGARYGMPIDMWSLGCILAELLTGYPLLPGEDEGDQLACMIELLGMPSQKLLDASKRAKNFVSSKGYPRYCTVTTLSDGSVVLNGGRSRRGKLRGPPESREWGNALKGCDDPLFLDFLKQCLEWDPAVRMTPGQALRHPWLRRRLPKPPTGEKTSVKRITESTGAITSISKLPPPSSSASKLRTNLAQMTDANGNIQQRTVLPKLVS

[7] = biological target: T1, Dual specificity tyrosine-phosphorylation-regulated kinase 2 (Homo sapiens); settings: at 1 µM
[8] = biological target: Glycogen synthase kinase-3 alpha (Homo sapiens) (UniProt P49840); settings: at 0.1 µM
[9] = biological target: Glycogen synthase kinase-3 alpha (Homo sapiens) (UniProt P49840); settings: at 1 µM
[10] = biological target: Glycogen synthase kinase-3 beta (Homo sapiens) (UniProt P49841); settings: at 0.1 µM
[11] = biological target: Glycogen synthase kinase-3 beta (Homo sapiens) (UniProt P49841); settings: at 1 µM
[12] = biological target: Homeodomain-interacting protein kinase 1 (Homo sapiens) (UniProt Q86Z02); settings: at 0.1 µM
[13] = biological target: Homeodomain-interacting protein kinase 1 (Homo sapiens) (UniProt Q86Z02); settings: at 1 µM
[14] = biological target: T2, Homeodomain-interacting protein kinase 4 (Homo sapiens) (UniProt Q8NE63); settings: at 0.1 µM
T2 sequence (whole entry): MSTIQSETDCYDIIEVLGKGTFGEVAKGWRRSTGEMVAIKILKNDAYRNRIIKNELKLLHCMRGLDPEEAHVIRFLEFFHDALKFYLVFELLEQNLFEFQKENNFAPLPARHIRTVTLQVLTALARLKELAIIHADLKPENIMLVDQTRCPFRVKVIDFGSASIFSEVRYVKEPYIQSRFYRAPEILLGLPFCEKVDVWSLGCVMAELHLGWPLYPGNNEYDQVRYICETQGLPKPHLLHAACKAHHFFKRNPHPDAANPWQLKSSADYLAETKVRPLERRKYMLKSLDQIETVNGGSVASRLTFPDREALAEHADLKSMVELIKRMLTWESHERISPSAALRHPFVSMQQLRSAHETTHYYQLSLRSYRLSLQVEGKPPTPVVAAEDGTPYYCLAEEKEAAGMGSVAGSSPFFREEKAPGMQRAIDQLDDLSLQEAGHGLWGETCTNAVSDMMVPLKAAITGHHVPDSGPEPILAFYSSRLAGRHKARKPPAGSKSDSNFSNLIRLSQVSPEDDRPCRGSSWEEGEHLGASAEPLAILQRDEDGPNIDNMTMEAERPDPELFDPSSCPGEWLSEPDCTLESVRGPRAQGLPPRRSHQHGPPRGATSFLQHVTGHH

[15] = biological target: T2, Homeodomain-interacting protein kinase 4 (Homo sapiens); settings: at 1 µM
[16] = biological target: Mitogen-activated protein kinase 9 (Homo sapiens) (UniProt P45984); settings: at 0.1 µM
[17] = biological target: Mitogen-activated protein kinase 9 (Homo sapiens) (UniProt P45984); settings: at 1 µM
[18] = biological target: Mitogen-activated protein kinase 1 (Homo sapiens) (UniProt P28482); settings: at 0.1 µM
[19] = biological target: Mitogen-activated protein kinase 1 (Homo sapiens) (UniProt P28482); settings: at 1 µM
[20] = biological target: Mitogen-activated protein kinase 3 (Homo sapiens) (UniProt P27361); settings: at 0.1 µM;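 note: each value is a mean inhibition figure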
Sequence of Mitogen-activated protein kinase 3 (Homo sapiens) (P27361 whole entry): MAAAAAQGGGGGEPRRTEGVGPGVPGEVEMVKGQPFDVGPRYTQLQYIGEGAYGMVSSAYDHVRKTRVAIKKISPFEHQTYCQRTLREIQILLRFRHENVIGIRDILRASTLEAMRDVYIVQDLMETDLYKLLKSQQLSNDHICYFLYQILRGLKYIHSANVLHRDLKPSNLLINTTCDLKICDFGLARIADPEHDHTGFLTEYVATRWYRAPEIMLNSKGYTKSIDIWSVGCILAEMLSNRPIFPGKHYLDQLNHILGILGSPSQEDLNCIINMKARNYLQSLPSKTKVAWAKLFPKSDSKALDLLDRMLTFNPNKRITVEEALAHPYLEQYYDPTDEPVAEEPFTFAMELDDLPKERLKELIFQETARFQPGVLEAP

Sequence of Glycogen synthase kinase-3 beta (Homo sapiens) (P49841 whole entry, looked up): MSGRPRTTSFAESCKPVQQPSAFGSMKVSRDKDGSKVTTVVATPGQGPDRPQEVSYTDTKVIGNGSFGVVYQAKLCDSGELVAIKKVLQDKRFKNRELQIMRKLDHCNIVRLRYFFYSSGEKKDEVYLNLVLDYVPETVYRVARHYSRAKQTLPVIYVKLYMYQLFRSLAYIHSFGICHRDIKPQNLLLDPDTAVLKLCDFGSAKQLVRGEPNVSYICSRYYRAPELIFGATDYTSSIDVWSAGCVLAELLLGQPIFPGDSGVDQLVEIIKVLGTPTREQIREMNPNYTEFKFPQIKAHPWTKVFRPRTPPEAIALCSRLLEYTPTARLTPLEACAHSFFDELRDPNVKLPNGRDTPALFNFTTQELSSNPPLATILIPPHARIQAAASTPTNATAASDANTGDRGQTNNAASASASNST
Sequence of Mitogen-activated protein kinase 1 (Homo sapiens) (P28482 whole entry): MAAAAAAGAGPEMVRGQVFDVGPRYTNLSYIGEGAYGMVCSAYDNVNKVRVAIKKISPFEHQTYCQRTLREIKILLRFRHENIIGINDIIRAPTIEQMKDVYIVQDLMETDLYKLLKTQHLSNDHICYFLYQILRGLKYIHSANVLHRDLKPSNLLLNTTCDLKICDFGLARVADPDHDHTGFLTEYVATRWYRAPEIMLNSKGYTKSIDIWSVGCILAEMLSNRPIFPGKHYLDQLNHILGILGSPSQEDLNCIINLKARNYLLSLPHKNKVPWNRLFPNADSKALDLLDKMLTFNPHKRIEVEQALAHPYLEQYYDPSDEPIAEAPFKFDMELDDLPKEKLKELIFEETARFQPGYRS
Sequence of Dual specificity protein kinase CLK3 (Homo sapiens) (P49761 whole entry, looked up): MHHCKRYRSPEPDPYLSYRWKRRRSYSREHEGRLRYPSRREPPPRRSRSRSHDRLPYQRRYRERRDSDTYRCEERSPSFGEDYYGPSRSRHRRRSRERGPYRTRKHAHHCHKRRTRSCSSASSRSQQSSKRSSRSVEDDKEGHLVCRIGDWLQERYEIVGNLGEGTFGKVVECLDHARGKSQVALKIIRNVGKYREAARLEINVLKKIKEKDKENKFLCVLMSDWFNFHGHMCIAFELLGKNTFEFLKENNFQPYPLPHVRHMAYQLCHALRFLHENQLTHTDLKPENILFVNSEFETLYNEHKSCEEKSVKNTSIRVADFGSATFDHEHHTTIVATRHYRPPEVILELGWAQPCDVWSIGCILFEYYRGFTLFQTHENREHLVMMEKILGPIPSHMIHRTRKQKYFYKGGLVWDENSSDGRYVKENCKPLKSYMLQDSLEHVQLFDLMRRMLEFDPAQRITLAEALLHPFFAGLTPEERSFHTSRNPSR
Sequence of Dual specificity tyrosine-phosphorylation-regulated kinase 1B (Homo sapiens) (Q9Y463 whole entry, looked up): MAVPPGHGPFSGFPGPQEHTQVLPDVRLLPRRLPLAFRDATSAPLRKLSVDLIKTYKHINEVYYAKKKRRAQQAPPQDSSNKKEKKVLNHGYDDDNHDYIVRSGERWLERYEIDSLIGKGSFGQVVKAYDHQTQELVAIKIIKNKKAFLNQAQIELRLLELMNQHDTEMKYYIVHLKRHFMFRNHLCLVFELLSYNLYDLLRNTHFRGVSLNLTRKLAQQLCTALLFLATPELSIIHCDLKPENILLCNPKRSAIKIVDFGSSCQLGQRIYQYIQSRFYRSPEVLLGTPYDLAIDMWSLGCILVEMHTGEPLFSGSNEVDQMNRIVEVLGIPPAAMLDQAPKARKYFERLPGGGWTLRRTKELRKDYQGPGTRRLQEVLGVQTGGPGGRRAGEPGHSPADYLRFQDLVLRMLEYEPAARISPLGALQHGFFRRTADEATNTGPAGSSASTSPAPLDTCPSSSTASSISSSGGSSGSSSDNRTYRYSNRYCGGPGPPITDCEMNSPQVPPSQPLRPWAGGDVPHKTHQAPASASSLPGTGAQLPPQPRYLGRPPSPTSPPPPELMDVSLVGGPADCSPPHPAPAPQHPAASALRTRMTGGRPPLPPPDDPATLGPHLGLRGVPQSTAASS
Sequence of Homeodomain-interacting protein kinase 1 (Homo sapiens) (Q86Z02 whole entry, looked up): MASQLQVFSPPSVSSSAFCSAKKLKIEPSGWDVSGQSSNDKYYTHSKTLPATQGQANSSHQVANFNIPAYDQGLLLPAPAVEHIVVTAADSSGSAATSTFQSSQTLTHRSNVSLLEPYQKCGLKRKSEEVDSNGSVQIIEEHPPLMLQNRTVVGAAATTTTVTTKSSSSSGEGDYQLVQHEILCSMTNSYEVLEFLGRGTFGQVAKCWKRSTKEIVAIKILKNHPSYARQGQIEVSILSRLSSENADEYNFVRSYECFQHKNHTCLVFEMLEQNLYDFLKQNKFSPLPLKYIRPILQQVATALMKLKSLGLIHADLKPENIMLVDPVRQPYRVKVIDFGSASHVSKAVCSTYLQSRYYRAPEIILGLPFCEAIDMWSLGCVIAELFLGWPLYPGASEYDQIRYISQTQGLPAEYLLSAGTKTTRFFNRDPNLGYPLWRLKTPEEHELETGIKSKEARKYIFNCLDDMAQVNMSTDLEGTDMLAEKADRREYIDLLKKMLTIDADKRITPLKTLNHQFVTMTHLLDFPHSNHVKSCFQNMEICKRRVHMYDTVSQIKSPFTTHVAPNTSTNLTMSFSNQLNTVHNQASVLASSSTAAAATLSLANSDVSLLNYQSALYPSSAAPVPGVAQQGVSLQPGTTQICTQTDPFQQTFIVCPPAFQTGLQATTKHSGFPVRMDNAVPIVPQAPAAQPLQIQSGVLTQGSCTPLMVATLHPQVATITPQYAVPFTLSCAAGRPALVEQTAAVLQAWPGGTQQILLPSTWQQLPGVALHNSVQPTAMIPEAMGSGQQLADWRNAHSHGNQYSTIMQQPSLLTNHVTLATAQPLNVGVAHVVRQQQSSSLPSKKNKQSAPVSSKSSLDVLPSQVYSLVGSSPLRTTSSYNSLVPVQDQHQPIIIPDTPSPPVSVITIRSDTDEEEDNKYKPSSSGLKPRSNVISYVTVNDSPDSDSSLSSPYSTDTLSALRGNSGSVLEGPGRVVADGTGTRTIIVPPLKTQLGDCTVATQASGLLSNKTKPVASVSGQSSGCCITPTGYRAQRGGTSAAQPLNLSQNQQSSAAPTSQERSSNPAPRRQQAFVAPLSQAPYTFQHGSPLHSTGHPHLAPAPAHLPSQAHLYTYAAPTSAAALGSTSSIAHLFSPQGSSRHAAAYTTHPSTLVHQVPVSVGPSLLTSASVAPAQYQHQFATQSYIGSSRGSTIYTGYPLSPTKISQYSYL
Sequence of Mitogen-activated protein kinase 9 (Homo sapiens) (P45984 whole entry, looked up): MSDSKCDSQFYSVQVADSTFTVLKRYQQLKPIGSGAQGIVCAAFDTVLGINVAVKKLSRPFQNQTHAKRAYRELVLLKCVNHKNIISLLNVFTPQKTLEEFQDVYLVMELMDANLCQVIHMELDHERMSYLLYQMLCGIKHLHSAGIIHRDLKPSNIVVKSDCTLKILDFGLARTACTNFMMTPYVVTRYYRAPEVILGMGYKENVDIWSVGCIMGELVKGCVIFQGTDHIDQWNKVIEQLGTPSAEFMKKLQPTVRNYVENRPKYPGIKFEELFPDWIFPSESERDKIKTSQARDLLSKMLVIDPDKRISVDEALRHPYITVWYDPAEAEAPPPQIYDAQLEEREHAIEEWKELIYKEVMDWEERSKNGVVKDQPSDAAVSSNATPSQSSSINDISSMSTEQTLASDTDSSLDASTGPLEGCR
Sequence of Glycogen synthase kinase-3 alpha (Homo sapiens) (P49840 2-483 limits assumed): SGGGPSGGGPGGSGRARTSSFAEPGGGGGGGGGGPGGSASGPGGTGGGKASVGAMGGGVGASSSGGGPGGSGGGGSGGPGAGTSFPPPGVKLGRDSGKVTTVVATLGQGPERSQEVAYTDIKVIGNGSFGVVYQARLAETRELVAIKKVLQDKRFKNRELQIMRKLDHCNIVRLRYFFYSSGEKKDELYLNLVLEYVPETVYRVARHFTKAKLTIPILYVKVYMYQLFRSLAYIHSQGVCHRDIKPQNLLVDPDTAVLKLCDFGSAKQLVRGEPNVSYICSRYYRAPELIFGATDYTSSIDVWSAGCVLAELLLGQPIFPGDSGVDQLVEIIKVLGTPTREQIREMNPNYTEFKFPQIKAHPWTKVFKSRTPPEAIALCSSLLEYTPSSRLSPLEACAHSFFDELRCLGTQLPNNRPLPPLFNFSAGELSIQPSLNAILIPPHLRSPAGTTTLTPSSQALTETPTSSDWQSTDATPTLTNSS

| SMILES | inhibition [1] [%] | inhibition [2] [%] | inhibition [3] [%] | inhibition [4] [%] | inhibition [5] [%] | inhibition [6] [%] | inhibition [7] [%] | inhibition [8] [%] | inhibition [9] [%] | inhibition [10] [%] | inhibition [11] [%] | inhibition [12] [%] | inhibition [13] [%] | inhibition [14] [%] | inhibition [15] [%] | inhibition [16] [%] | inhibition [17] [%] | inhibition [18] [%] | inhibition [19] [%] | inhibition [20] [%] |
| --- | --- | --- | --- | --- | --- | --- | --- | --- | --- | --- | --- | --- | --- | --- | --- | --- | --- | --- | --- | --- |
| CNC(=O)c1cncc(/C=C/c2ccccc2Cl)c1 | 0.64 | -0.68 | 0.12 | -0.37 | 0.88 | 1.32 | 1.49 | 3.11 | 8.27 | 3.39 | 10 | 1.58 | 2.44 | 0.63 | 1.63 | -1.14 | -1.36 | 0.37 | -1.68 | 0.99 |
| CS(=O)(=O)CCNCc1ccc(-c2ccc3ncnc(Nc4ccc(OCc5ccccc5)c(C(F)(F)F)c4)c3c2)o1 | 0.19 | 2.36 | 4.91 | -2.07 | -0.6 | 3.17 | 0.91 | 3.36 | 3.82 | 3.13 | 3.51 | -3.76 | -0.23 | -0.74 | -1.78 | 2.51 | 0.92 | 4.58 | 5.24 | 3.56 |
| Cc1cccc(Nc2ncc(-c3ccccc3)o2)c1 | 0.79 | 1.29 | 4.26 | 0.51 | 2.16 | 3.21 | 5.94 | 4.32 | 12.3 | 3.23 | 12 | -1.62 | 9.25 | 1.22 | 8.11 | 5.28 | 7.95 | 3.91 | 5.08 | 5.66 |
| c1ccc(COc2ccc(Nc3ncnc4ccc(-c5ccco5)cc34)cc2)cc1 | -0.29 | -1.32 | 3.87 | -0.39 | 0.34 | 0.31 | -1.53 | 1.11 | 1.51 | 0.28 | 2.25 | -3.03 | -3.68 | 0.31 | 1.89 | 1.39 | 1.07 | 2.65 | -3.36 | 0.95 |
| Cc1ccc(O)cc1Nc1ccnc2cc(-c3ccccn3)ccc12 | 2.88 | 2.56 | 4.96 | 0.53 | 1.85 | 3.35 | 5.79 | 2.73 | 6.51 | 1.23 | 5.65 | 1.24 | 5.57 | 1.19 | 0.77 | 2.32 | 11.5 | -0.57 | 4.7 | 1.59 |
| CN1CCC(n2cnc(-c3ccc(F)cc3)c2-c2ccnc(N)n2)CC1 | 1.25 | 1.69 | 6.19 | 0.68 | 2.08 | 2.29 | 12.5 | 1.36 | 7.39 | 1.11 | 8.08 | 3.64 | 24.8 | 1.91 | 16.7 | 2.6 | 11.3 | 0.3 | 2.71 | 3.88 |
| FC(F)(F)c1cccc(-c2nn3ncccc3c2-c2ccnc(Nc3ccc4c(c3)OCCO4)n2)c1 | 0.79 | 1.23 | 2.77 | 0.78 | 0.83 | 2.54 | 3.26 | 5.83 | 22.4 | 5.36 | 33.3 | -2.65 | 3.4 | -0.63 | 3.75 | 4.15 | 20.4 | 1.58 | 4.01 | 1.85 |
